This is a sample that favours compounds with a hit; in the whole collection about 21% have one here.
CHX counter: counter-screen for Shiga toxin inhibitors: cycloheximide protein synthesis inhibition | max response, % | cell reporter, cycloheximide protein synthesis inhibition counterscreen | 300,000 compounds, 12% hits | AID 2314; in the data active means max response mostly above about 13%, no sharp cut-off; inactive means mostly below about 14%; further: read at 38.3 µM for the half of the compounds with a filed dose
HCV inh: inhibitors of hepatitis C virus infection; Huh7.5.1 HCVcc-Cre infection, luciferase reporter, 44 h; Potency, µM (highest dose often 41.8 µM), usual class: inhibitors; 340,000 compounds, 3.4% hits
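1,000 cells/well; 4 h culture; + compound; + HCVcc-Cre (~0.5 moi); 44 h; luciferase substrate, RT 15 min; read 15 sec.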
AMA1-RON2 inh: inhibitors of Plasmodium falciparum AMA1-RON2 interaction | AlphaScreen AMA1-biotinylated RON2 peptide binding | 360,000 compounds, 0.2% hits | Potency, µM (doses to about 58.2 µM), hits mostly inhibitors; further: nearly all actives have a fitted effect of over 45% in size
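AMA1 (3D7) with his tag at 25 nM final met compounds first, then biotinylated RON2 peptide at 25 nM; detection used donor plus acceptor beads, 10 µg/mL apiece, read by AlphaScreen after 30 min at room temperature.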
Shiga toxin inh: inhibitors of Shiga toxin in Vero cells. Vero cells, Shiga toxin protein synthesis inhibition reporter. 290,000 compounds, 9.2% hits. inhibition, % at 38.7 µM. AID 2315; in the data active means inhibition mostly above about 28%, no sharp cut-off; inactive means mostly below about 43%
Pf growth 96h: P. falciparum growth inhibition at 96 hours; P. falciparum luciferase reporter growth, 96 h; Potency, µM (doses to about 28.7 µM), usual class: inhibitors; 320,000 compounds, 6.9% hits; AID 504834
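Plates of compound plus infected erythrocytes (2% hematocrit, 0.05% parasitemia final) incubate 96 hours, 37 C, 5% CO2. Detection reagent added; reduced luminescence from the parasites' luciferase reporter flags inhibition.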
Pf growth 48h: inhibits P. falciparum growth in the first generation, 48 h; P. falciparum luciferase growth in erythrocytes, 48 h; Potency, µM (doses to about 28.7 µM), hits mostly inhibitors; 310,000 compounds, 5.9% hits
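Luminescence readout; reporter = integrated firefly luciferase in P. falciparum. RBC culture at 2% hematocrit, 0.1% parasitemia final, 37 C/5% CO2; decreased signal taken as growth inhibition.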
Each line names hits and unclear results; the compound was inactive in the other large screens. Unless noted, the call rests on the fitted dose curve; in most records, active means well fitted curve in the direction sought with a large enough effect; inconclusive means small, poorly fitted or top-dose-only effect, or another doubt; inactive means no such curve, though single readings can be large; an effect the other way counts as inactive or inconclusive.

CC1(c2ccccc2Br)NC(=O)N(CC(=O)NC2CCCCC2)C1=O (stereo not drawn)	Pf growth 96h 12µM, Pf growth 48h inconclusive (no result: CHX counter, Shiga toxin inh)
FC(F)(F)c1ccncc1-c1nnnn1-c1ccc(Cl)cc1	Pf growth 96h inconclusive
C=C(C)Cc1c(C)c(C#N)c2[nH]c3ccccc3n2c1=O	HCV inh inconclusive
O=C(Cn1nnc(-c2cccs2)n1)Nc1ccccc1C(F)(F)F	Pf growth 96h 0.29µM
NC(=O)c1cccc(Nc2nc(C(N)C3CCCCC3)cs2)n1 (stereo not drawn)	none (no result: CHX counter, HCV inh, Shiga toxin inh, Pf growth 96h, Pf growth 48h)
[O-][n+]1c2ccccc2[n+]([O-])c2cc(O)ccc21	AMA1-RON2 inh inconclusive (no result: Pf growth 48h)
N#C/C(=C\c1ccco1)Sc1nc2ccccc2s1	CHX counter 69, Shiga toxin inh 39
CC(Oc1ccc(Br)cc1Br)C(=O)Nc1cccnc1Cl (stereo not drawn)	Pf growth 96h inconclusive
COc1ccccc1S(=O)(=O)N1CCNC(=O)C1	none (no result: CHX counter, Shiga toxin inh, Pf growth 96h, Pf growth 48h)
O=C(Cc1cccs1)Nc1ccc(-c2nnc(-c3ccccc3)o2)cc1	none (no result: CHX counter, Shiga toxin inh, Pf growth 96h, Pf growth 48h)
Cc1cnc(C(=O)Nc2ccccc2-c2ccc(C)o2)cn1	HCV inh 7.9µM, Pf growth 96h inconclusive
CC(C)CN(C(=O)c1ccc(C(F)(F)F)cc1)c1c(N)n(CC(C)C)c(=O)[nH]c1=O	none
CCCN1/C(=C2/SC(=S)N(CC)C2=O)C=Cc2ccccc21	AMA1-RON2 inh 3.2µM, Pf growth 96h inconclusive (no result: Pf growth 48h)
COc1ccc(N2CCN(C(=O)c3cc(-c4cccs4)nc4ccccc34)CC2)cc1	HCV inh inconclusive, AMA1-RON2 inh 13µM, Pf growth 96h inconclusive, Pf growth 48h inconclusive
CCN1CCN=C1Nc1ccccc1	none (no result: CHX counter, Shiga toxin inh)
COCCCN1CC(=O)N2C(c3ccccc3)c3[nH]c4ccccc4c3C[C@H]2C1=O (stereo partly drawn)	Pf growth 96h inconclusive (no result: Pf growth 48h)
O=c1cnc2ccccc2n1Cc1ccccc1	none (no result: CHX counter, HCV inh, Shiga toxin inh, Pf growth 96h, Pf growth 48h)
COC(=O)C1=C(C)N(CCc2ccc(OC)c(OC)c2)C(=O)/C1=C\c1ccc(O)cc1	Pf growth 48h 11.7µM
c1ccc(-c2nc(-c3ccncc3)no2)cc1	CHX counter 69.6, Shiga toxin inh 148.1
Cc1ccc(N=Cc2sc(O)c3ccccc23)c(C)c1	CHX counter 34, Shiga toxin inh 80
Cc1ccc2c(c1)N(C(=O)CCC(=O)NC1CCCCCC1)CCO2	Pf growth 96h inconclusive
CC1=NN(C(N)=S)C(=O)C1N=Nc1ccc(Cl)cc1 (stereo not drawn)	CHX counter 33, Shiga toxin inh 77, Pf growth 96h inconclusive, Pf growth 48h inconclusive
CC(=O)N1CCN(S(=O)(=O)c2cccc(C(=O)NNC(=O)c3ccc(Br)cc3)c2)CC1	none (no result: CHX counter, Shiga toxin inh, Pf growth 96h, Pf growth 48h)
O=C(O)c1cc(-c2ccc3ccccc3n2)nc2ccccc12	none
Cc1nc(-c2ccc(NC(=O)c3ccccc3C)cc2)cs1	CHX counter 31, HCV inh inconclusive, Shiga toxin inh 61
CN(CC(=O)Nc1ccccc1C(=O)NC1CC1)Cc1ccc(N(C)C)cc1	none (no result: CHX counter, Shiga toxin inh)
CC1([N+](=O)[O-])COC(c2cccc3ccccc23)OC1 (stereo not drawn)	none (no result: CHX counter, Shiga toxin inh, Pf growth 96h, Pf growth 48h)
CCOc1ccc(Cc2nnc(SCC(=O)c3ccc(OC)cc3)o2)cc1	HCV inh 8.9µM, Pf growth 96h 12µM
Cn1c(N)c(C(=O)CSc2nn(-c3ccc(F)cc3)c(=S)s2)c(=O)n(C)c1=O	HCV inh 7.08µM, Pf growth 96h inconclusive, Pf growth 48h inconclusive (no result: CHX counter, Shiga toxin inh)
COC(=O)C1=C(c2ccc(OCc3ccccc3)cc2)C[C@@H]2CC[C@H]1N2C(=O)NCc1cccc(OC)c1	HCV inh 6.3µM, Pf growth 96h inconclusive, Pf growth 48h 3.7µM (no result: CHX counter, Shiga toxin inh)
O=C(Cn1nnc(-c2cccs2)n1)NCc1ccco1	CHX counter 12, Shiga toxin inh 51
CCOc1ccc(NC(=O)CN(C)C(=O)c2ccc(C)o2)cc1OCC	HCV inh inconclusive
O=C(Nc1ccc(N2CCCC2)c(Cl)c1)c1cccc(-c2cc3ccccc3oc2=O)c1	HCV inh inconclusive

Screening results: PubChem, National Center for Advancing Translational Sciences (NCATS)
